Sampled rows, rich in hits. Any-hit rate of the full collection: about 4%.
FBA Mtb inh: inhibits M. tuberculosis FBA enzyme | P9WQA3 | AID 588726 | purified M. tuberculosis FBA, fluorescence read-out | actives 2.3% (n = 360,000) | inhibition, % at 1 µM; in the data active means inhibition above about 27%
Target sequence (P9WQA3 whole entry, looked up): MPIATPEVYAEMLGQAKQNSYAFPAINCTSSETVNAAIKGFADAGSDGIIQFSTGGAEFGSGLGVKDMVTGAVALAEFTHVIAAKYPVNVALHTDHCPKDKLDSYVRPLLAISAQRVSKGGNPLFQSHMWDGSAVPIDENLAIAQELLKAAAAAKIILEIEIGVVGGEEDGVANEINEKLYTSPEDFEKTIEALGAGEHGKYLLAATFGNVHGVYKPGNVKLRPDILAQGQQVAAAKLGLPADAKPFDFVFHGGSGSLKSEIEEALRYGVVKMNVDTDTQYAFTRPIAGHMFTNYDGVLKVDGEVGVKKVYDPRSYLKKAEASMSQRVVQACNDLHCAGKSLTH
MazF activator: MazEF (E. coli) toxin RNase activation | actives 0.32% (n = 350,000) | activation, % at 20 µM | FAM/BHQ RNA-DNA oligo cleavage fluorescence, 5 h | P0AE70; in the data active means activation above about 50%
GDH-TPI counter: counter-screen for M. tuberculosis FBA inhibitors: GDH-TPI coupled enzymes. GDH-TPI coupled enzyme counterscreen, NADH absorbance. inhibition, % at 4.8 µM. actives 1.2% (n = 360,000). AID 588335
CCHF vOTU inh: CCHFV vOTU protease inhibition. AID 651958. actives 0.55% (n = 370,000). inhibition, % at 11.5 µM. Pep-AMC fluorescence
Mtb betalactam: beta-lactam sensitization of Mtb H37Rv | inhibition, % at 25 µM | M. tuberculosis H37Rv growth with meropenem, percent inhibition | actives 0.27% (n = 330,000); call rule not given here;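 further: growth measured after seven days incubation then overnight dye step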
A number is an active result; 0 = inactive; - = no result shown; + = active, no number. Unless noted, no stated cut-off is given here; in the data, active means inhibition above about 30%; inactive means the rest.

SMILES	FBA Mtb inh	MazF activator	GDH-TPI counter	CCHF vOTU inh	Mtb betalactam
COC(=O)c1cc(NC(=O)NC2CCCCN(Cc3ccc(Cl)cc3)C2=O)cc(C(=O)OC)c1 (centres undefined)	-	-	-	0	-
COc1ccc(C2CC(c3cccs3)n3nc(N)nc3N2)cc1 (centres undefined)	135	0	0	0	0
COCCCn1c(=O)/c(=C\c2ccccc2OC(F)F)s/c1=C(/C#N)C(=O)NCCOC	0	83	0	0	0
O=C(CSC(=S)N1CCCC1)N/N=C/c1c(O)[nH]c(=S)[nH]c1=O	0	0	46.2	0	0
COC(=O)[C@]12C[C@H](CC(=O)N3CCC(c4ccccc4)CC3)C(=O)N(Cc3ccc(Cl)cc3Cl)C1=C[C@H](COCc1ccccc1)O[C@@H]2C	-	-	-	0	-
O=C1NC(=O)C(=Cc2ccc(Sc3ccccc3)o2)C(=O)N1	0	0	0	0	0
Cc1c(C=O)c2ccccn2c1C(=O)c1ccccc1	0	0	0	0	0
Cc1ccc2nc(C3CCCCC3)c(Cc3cccc(Cl)c3)n2c1	145	-	-	0	-
CC(C)(C)c1ccc(-c2nnc(SCC(=O)c3ccc4ccccc4c3)n2-c2ccc(Cl)cc2)cc1	-	-	-	0	-
CC(C)(C)c1ccc(S(=O)(=O)N2CCCC(C(=O)N3CCN(Cc4ccccc4)CC3)C2)cc1 (centres undefined)	-	-	-	0	-
Cc1ccc(-c2c(C#N)c(N)n(-c3ccc(Cl)cc3)c(=O)c2C#N)cc1	0	-	31	0	-
Cc1cc(N2CCOCC2)nc2ccc(NC(=S)NCCN(C)C)cc12	0	0	0	0	0
O=C(OCc1cn(Cc2cccc(Cl)c2)nn1)N1CCCC1	-	-	-	0	-
CCOC(=O)Nc1ccc2c(COC(=O)CNS(=O)(=O)c3cccc(Br)c3)cc(=O)oc2c1	155	0	0	0	0
Cc1ccccc1-n1c(O)c(/C=N/NC(=O)c2ccccc2O)c(=O)[nH]c1=S	0	0	31	0	0
Cc1cc(C)n2nc(C)c(Br)c2n1	0	0	0	0	0
Cc1ccccc1OCc1nc(C#N)c(N2CCCC2)o1	0	0	0	0	0
CC[n+]1c(/C=C/C=C/N(C(C)=O)c2ccccc2)sc2cc(OC)ccc21	-	506.0	-	0	0
CC/C(=N/Nc1cccc(C)c1)c1cnnc(SC)n1	0	287	0	0	0
Cc1ccc(-n2c(SC/C=C/c3ccccc3)nnc2-c2ccco2)cc1	-	-	-	0	-
COc1cccc(-n2c(N)c(C(=O)Nc3c(C)n(C)n(-c4ccccc4)c3=O)c3nc4ccccc4nc32)c1	0	0	37	0	0
CCC(=O)OCc1cc(=O)oc2ccc3ccccc3c12	170.0	0	0	0	0
O=C(Cc1nc2ccccc2[nH]1)c1ccc(Br)cc1	0	0	32	0	0
COc1cc2c(c(OC)c1OC)-c1ccc(OC)c(=O)cc1C(NC(C)=O)CC2 (centres undefined)	0	0	0	0	0
CC1(C)CC(=O)C=C(C#CC2CC2)C1	-	-	-	0	-
SMILES	FBA Mtb inh	MazF activator	GDH-TPI counter	CCHF vOTU inh	Mtb betalactam
CCOC(=O)c1ccc(Nc2nc(C(=O)OCC)nc3ccccc23)cc1	0	0	35.0	0	0
Cc1cc(NS(=O)(=O)c2ccc(NC(=O)/C=C/c3ccco3)cc2)nc(C)n1	0	0	48	0	0
COC1=C[C@H](C(=O)NCCNC(C)=O)[C@@]2(C)Cc3ccccc3[C@H]2CC1=O	-	-	-	0	-
CCCCC(=O)Nc1ccc(C(=O)NNC(=S)NC(=O)c2ccco2)cc1	0	0	44	0	0
COc1cc(/C=N/Nc2ncc(C(F)(F)F)cc2Cl)cc(OC)c1OC	0	0	32	0	0
COc1ccc(N/C=C2\CCOC2=O)cc1	0	0	56.2	0	0
Cc1c(NC(=O)COC(=O)c2cc(-c3cccc4ccccc34)nc3ccccc23)c(=O)n(-c2ccccc2)n1C	0	62	0	0	0
COC(=O)[C@]12C[C@H](CC(=O)NCC3CCCCC3)C(=O)N(Cc3ccc4c(c3)OCO4)C1=C[C@H](C(C)C)O[C@@H]2C1CC1	-	-	-	0	-
COc1ccc(C(=O)OCCN2CCN(C3CN(Cc4cn(Cc5cccc(F)c5)nn4)S(=O)(=O)C3)CC2)cc1OC (centres undefined)	-	-	-	0	-
CN(C)c1ncc(S(=O)(=O)c2ccccc2)c(N)n1	0	0	0	0	0
CCOC(=O)C(Cc1ccccc1)CP(=O)(OC)[C@@H](C)NC(=O)OCc1ccccc1 (some centres undefined)	-	-	-	0	-
CC(C)[C@H]1COc2c3ccccc3nn21	-	-	-	0	-
COc1cc(C=C2C(=O)c3ccccc3C2=O)cc(OC)c1OC	0	0	0	0	0
O=C(c1cccc(F)c1)n1ccc2ccc(-c3ccc4ccn(Cc5ccccc5)c4c3)cc21	-	-	-	0	-
